# Measured values published in PubChem BioAssay (EPA / NIEHS).
# Activity calls are given as the source filed them. Rule for the calls: active = hit-call score of the fitted dose curve at least 0.9, where 1 is the maximum; inactive = score below 0.9.
# Legend:
# Conditions in all cases: mRNA level, 48 h; actives raise or lower the signal
# [1] = read-out: Cyclin D1 (CCND1), CCND1 (gene 595); experiment: LTEA_HepaRG_CCND1: Life Technologies and Expression Analysis (LTEA) Assay for Cyclin D1 (CCND1) using HepaRG (AID 2283451)
# Outline: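 Expression change is measured by qRT-PCR in HepaRG cells after 48 h treatment across eight concentrations topping at 100 uM, with duplicate wells and DMSO (0.5%) serving as baseline for bidirectional fitting.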
# [2] = read-out: catalase (CAT), CAT (gene 847); experiment: LTEA_HepaRG_CAT: Life Technologies and Expression Analysis (LTEA) Assay for catalase (CAT) using HepaRG (AID 2283452)
# Outline: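 Differentiated HepaRG cells in serum-free induction medium were dosed 48 h in duplicate, eight half-log concentrations from 100 uM in 0.5% DMSO. Transcript measured by TaqMan qRT-PCR, normalised to ACTB/GAPDH/POLR2A, fitted bidirectionally against DMSO.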
# [3] = read-out: flavin-containing dimethylaniline monooxygenases 3 (FMO3), FMO3 (gene 2328); experiment: LTEA_HepaRG_FMO3: Life Technologies and Expression Analysis (LTEA) Assay for flavin-containing dimethylaniline monooxygenases 3 (FMO3) using HepaRG (AID 2283453)
# Outline: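 Differentiated HepaRG cells in serum-free induction medium, exposed 48 h in duplicate to 8 half-log concentrations up to 100 uM in 0.5% DMSO. FMO3 mRNA by qRT-PCR, normalized to ACTB, GAPDH, POLR2A; bidirectional fit vs DMSO.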
# [4] = read-out: Cytochrome P450 (CYP1A1), CYP1A1 (gene 1543); experiment: LTEA_HepaRG_CYP1A1: Life Technologies and Expression Analysis (LTEA) Assay for Cytochrome P450 (CYP1A1) using HepaRG (AID 2283454)
# Outline: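 Using HepaRG cultures with 0.5% DMSO as vehicle, eight-concentration exposures (max 100 uM) lasted 48 h. Transcript levels were measured by TaqMan qRT-PCR and normalized to ACTB, GAPDH and POLR2A.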
# [5] = read-out: CFLAR gene, CFLAR (gene 8837); experiment: LTEA_HepaRG_CFLAR: Life Technologies and Expression Analysis (LTEA) Assay for CFLAR gene using HepaRG (AID 2283455)
# Outline: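 HepaRG cells were plated for 48 h, switched to serum-free induction medium, then exposed in duplicate for 48 h to 8 concentrations (top 100 uM, half-log steps, 0.5% DMSO). CFLAR mRNA was measured by qRT-PCR, normalized to ACTB, GAPDH and POLR2A.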
# [6] = read-out: Forkhead box O1 (FOXO1), FOXO1 (gene 2308); experiment: LTEA_HepaRG_FOXO1: Life Technologies and Expression Analysis (LTEA) Assay for Forkhead box O1 (FOXO1) using HepaRG (AID 2283456)
# Outline: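 Differentiated human HepaRG cells in serum-free induction medium were exposed in duplicate for 48 h to eight half-log concentrations (top 100 uM, 0.5% DMSO). FOXO1 mRNA was measured by TaqMan qRT-PCR, normalised to ACTB, GAPDH and POLR2A, and fitted bidirectionally against DMSO.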
# [7] = read-out: growth arrest and DNA damage 45 (GADD45A), GADD45A (gene 1647); experiment: LTEA_HepaRG_GADD45A: Life Technologies and Expression Analysis (LTEA) Assay for growth arrest and DNA damage 45 (GADD45A) using HepaRG (AID 2283458)
# Outline: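 Cells plated and cultured 48 h, switched to serum-free induction medium, then dosed for 48 h (100 uM top, half-log dilutions, 0.5% DMSO). RNA was isolated and transcript measured by Fluidigm qRT-PCR.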
# [8] = read-out: Forkhead box O3 (FOXO3), FOXO3 (gene 2309); experiment: LTEA_HepaRG_FOXO3: Life Technologies and Expression Analysis (LTEA) Assay for Forkhead box O3 (FOXO3) using HepaRG (AID 2283459)
# Outline: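 Differentiated human HepaRG cells in serum-free induction medium were exposed in duplicate for 48 h to eight half-log concentrations up to 100 uM in 0.5% DMSO. FOXO3 mRNA was quantified by qRT-PCR, normalized to ACTB, GAPDH and POLR2A, with bidirectional fitting versus DMSO.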
# [9] = read-out: ABC Transporter (ABCB1), ABCB1 (gene 5243); experiment: LTEA_HepaRG_ABCB1: Life Technologies and Expression Analysis (LTEA) Assay for ABC Transporter (ABCB1) using HepaRG (AID 2283460)
# Outline: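 Differentiated human HepaRG cells, plated 48 h then switched to serum-free induction medium, were exposed in duplicate to eight half-log concentrations up to 100 uM in 0.5% DMSO for 48 h. ABCB1 mRNA was measured by TaqMan qRT-PCR, normalized to ACTB/GAPDH/POLR2A.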
# [10] = read-out: growth arrest and DNA damage 45 (GADD45B), GADD45B (gene 4616); experiment: LTEA_HepaRG_GADD45B: Life Technologies and Expression Analysis (LTEA) Assay for growth arrest and DNA damage 45 (GADD45B) using HepaRG (AID 2283461)
# Outline: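 Human HepaRG monolayers receive chemicals for 48 h at eight half-log concentrations, highest 100 uM, in 0.5% DMSO. Expression is measured by TaqMan qRT-PCR and normalized to ACTB, GAPDH and POLR2A.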
# [11] = read-out: ABC Transporter (ABCC3), ABCC3 (gene 8714); experiment: LTEA_HepaRG_ABCC3: Life Technologies and Expression Analysis (LTEA) Assay for ABC Transporter (ABCC3) using HepaRG (AID 2283462)
# Outline: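 Transcriptional change of ABCC3 in HepaRG after 48 h treatment, determined by qRT-PCR normalized to endogenous controls. Concentrations spanned eight half-log steps to 100 uM in 0.5% DMSO.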
# [12] = read-out: ABC Transporter (ABCB11), ABCB11 (gene 8647); experiment: LTEA_HepaRG_ABCB11: Life Technologies and Expression Analysis (LTEA) Assay for ABC Transporter (ABCB11) using HepaRG (AID 2283463)
# Outline: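 Differentiated human HepaRG cells were exposed for 48 h in serum-free induction medium to eight half-log concentrations up to 100 uM in 0.5% DMSO. ABCB11 mRNA was quantified by qRT-PCR, normalized to ACTB, GAPDH and POLR2A, and fitted bidirectionally versus DMSO.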
# [13] = read-out: ABC Transporter (ABCC2), ABCC2 (gene 1244); experiment: LTEA_HepaRG_ABCC2: Life Technologies and Expression Analysis (LTEA) Assay for ABC Transporter (ABCC2) using HepaRG (AID 2283464)
# Outline: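 After plating and 48 h culture, HepaRG medium is replaced with serum-free induction medium and chemicals are added (8 concentrations, max 100 uM, 0.5% DMSO) for 48 h. Total RNA then undergoes qRT-PCR for ABCC2 with housekeeping normalization.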
# [14] = read-out: Broad substrate specificity ATP-binding cassette transporter ABCG2 (Homo sapiens) (UniProt Q9UNQ0); experiment: LTEA_HepaRG_ABCG2: Life Technologies and Expression Analysis (LTEA) Assay for ABC Transporter (ABCG2) using HepaRG (AID 2283465)
# Outline: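 Differentiated HepaRG cells in serum-free induction medium were exposed for 48 h, in duplicate, to eight half-log concentrations up to 100 uM in 0.5% DMSO. ABCG2 mRNA was measured by TaqMan qRT-PCR, normalized to ACTB, GAPDH and POLR2A, and fitted bidirectionally versus DMSO.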
# [15] = read-out: ATP-citrate lyase (ACLY), ACLY (gene 47); experiment: LTEA_HepaRG_ACLY: Life Technologies and Expression Analysis (LTEA) Assay for ATP-citrate lyase (ACLY) using HepaRG (AID 2283466)
# Outline: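 Differentiated human HepaRG cells in serum-free induction medium exposed 48 h, in duplicate, to eight half-log concentrations from 100 uM top in 0.5% DMSO; ACLY mRNA measured by qRT-PCR, normalized to ACTB, GAPDH, POLR2A, fitted bidirectionally versus DMSO.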
# [16] = read-out: Peroxisomal acyl-coenzyme A oxidase 1 (ACOX1) gene, ACOX1 (gene 51); experiment: LTEA_HepaRG_ACOX1: Life Technologies and Expression Analysis (LTEA) Assay for Peroxisomal acyl-coenzyme A oxidase 1 (ACOX1) gene using HepaRG (AID 2283467)
# Outline: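 Differentiated human HepaRG cells were exposed in duplicate for 48 h in serum-free induction medium to eight half-log concentrations up to 100 uM in 0.5% DMSO. ACOX1 mRNA was then quantified by TaqMan qRT-PCR, normalized to ACTB, GAPDH and POLR2A.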
# [17] = read-out: Alkaline Phosphatase, Placental (ALPP) gene, ALPP (gene 250); experiment: LTEA_HepaRG_ALPP: Life Technologies and Expression Analysis (LTEA) Assay for Alkaline Phosphatase, Placental (ALPP) gene using HepaRG (AID 2283468)
# Outline: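 Using human liver HepaRG cells, chemicals are tested in duplicate over 48 h at half-log concentrations topping at 100 uM; phenobarbital 1 mM serves as induction control. ALPP mRNA change by qRT-PCR, bidirectional fit against vehicle.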
# [18] = read-out: Bcl-2 (BAD) gene, BAD (gene 572); experiment: LTEA_HepaRG_BAD: Life Technologies and Expression Analysis (LTEA) Assay for Bcl-2 (BAD) gene using HepaRG (AID 2283469)
# Outline: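 Differentiated human HepaRG cells in serum-free induction medium were exposed in duplicate for 48 h to eight concentrations (top 100 uM, half-log steps, 0.5% DMSO). BAD mRNA was quantified by qRT-PCR normalised to ACTB, GAPDH and POLR2A, with bidirectional fitting versus DMSO.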
# [19] = read-out: Bcl-2 (BAX) gene, BAX (gene 581); experiment: LTEA_HepaRG_BAX: Life Technologies and Expression Analysis (LTEA) Assay for Bcl-2 (BAX) gene using HepaRG (AID 2283470)
# Outline: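 HepaRG (human liver), 48 h exposure, duplicate wells. 8-pt curve, half-log from 100 uM, 0.5% DMSO. BAX transcript by TaqMan qRT-PCR; ACTB/GAPDH/POLR2A normalization; gain or loss vs DMSO baseline.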
# Broad substrate specificity ATP-binding cassette transporter ABCG2 (Homo sapiens), sequence (Q9UNQ0 whole entry, looked up): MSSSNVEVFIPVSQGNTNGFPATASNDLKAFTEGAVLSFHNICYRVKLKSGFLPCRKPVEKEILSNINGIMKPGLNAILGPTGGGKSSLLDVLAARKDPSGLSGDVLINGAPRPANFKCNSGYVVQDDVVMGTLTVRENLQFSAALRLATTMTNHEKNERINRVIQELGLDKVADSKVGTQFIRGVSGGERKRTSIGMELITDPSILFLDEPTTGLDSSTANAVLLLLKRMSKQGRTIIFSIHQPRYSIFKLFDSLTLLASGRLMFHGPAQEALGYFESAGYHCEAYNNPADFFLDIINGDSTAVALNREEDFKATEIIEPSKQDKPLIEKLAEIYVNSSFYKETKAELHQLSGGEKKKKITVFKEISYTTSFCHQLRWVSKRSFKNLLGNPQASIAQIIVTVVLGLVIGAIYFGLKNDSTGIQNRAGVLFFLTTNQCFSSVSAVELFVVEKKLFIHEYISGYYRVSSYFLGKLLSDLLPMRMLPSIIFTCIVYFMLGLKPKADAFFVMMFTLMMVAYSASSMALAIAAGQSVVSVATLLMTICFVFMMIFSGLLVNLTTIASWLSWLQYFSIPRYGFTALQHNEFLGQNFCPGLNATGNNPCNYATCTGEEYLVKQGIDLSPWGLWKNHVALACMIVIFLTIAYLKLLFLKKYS
structure (smiles),measurement,setting,value
Cc1cc(SC2=C(O)C[C@@](CCc3ccc(N)cc3)(C(C)C)OC2=O)c(C(C)(C)C)cc1CO,outcome,[1],inactive
same,outcome,[2],inactive
same,outcome,[3],inactive
same,AC50,[4],29.6 µM (active)
same,outcome,[5],inactive
same,outcome,[6],inactive
same,outcome,[7],inactive
same,outcome,[8],inactive
same,AC50,[9],2.44 µM (active)
same,outcome,[10],inactive
same,outcome,[11],inactive
same,AC50,[12],50 µM (active)
same,AC50,[13],2.16 µM (active)
same,outcome,[14],inactive
same,outcome,[15],inactive
same,outcome,[16],inactive
same,outcome,[17],inactive
same,outcome,[18],inactive
same,outcome,[19],inactive
CCCCCCCCCCCCCCOS(=O)(=O)O,outcome,[1],inactive
same,outcome,[2],inactive
same,outcome,[3],inactive
same,AC50,[4],72.7 µM (active)
same,outcome,[5],inactive
same,outcome,[6],inactive
same,outcome,[7],inactive
same,outcome,[8],inactive
same,outcome,[9],inactive
same,outcome,[10],inactive
same,outcome,[11],inactive
same,outcome,[12],inactive
same,outcome,[13],inactive
same,outcome,[14],inactive
same,outcome,[15],inactive
same,outcome,[16],inactive
same,outcome,[17],inactive
same,outcome,[18],inactive
same,outcome,[19],inactive
N[C@@H](Cc1c[nH]c2ccccc12)C(=O)O,outcome,[1],inactive
same,outcome,[2],inactive
same,outcome,[3],inactive
same,AC50,[4],10.9 µM (active)
same,outcome,[5],inactive
same,outcome,[6],inactive
same,outcome,[7],inactive
same,outcome,[8],inactive
same,outcome,[9],inactive
same,outcome,[10],inactive
same,outcome,[11],inactive
same,outcome,[12],inactive
same,outcome,[13],inactive
same,outcome,[14],inactive
same,outcome,[15],inactive
same,outcome,[16],inactive
same,outcome,[17],inactive
same,outcome,[18],inactive
same,outcome,[19],inactive
